A selection: hits, their analogues and other compounds. The true share with any hit is near 1.8%.
PME-1 inh – PME-1 (human) inhibition | Q9Y570 | recombinant PME-1, FP-Rh probe fluorescence polarization | inhibition, % at 5.9 µM | 320,000 tested, 0.53% active | AID 2130;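 active = inhibition above the campaign mean of all compounds plus 3 SD, cut at about 26% in these data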;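 note: competitive labeling of PME-1 active site by serine hydrolase directed probe; inhibitors block probe labeling so polarization falls and inhibition rises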
Target sequence (Q9Y570 whole entry, looked up): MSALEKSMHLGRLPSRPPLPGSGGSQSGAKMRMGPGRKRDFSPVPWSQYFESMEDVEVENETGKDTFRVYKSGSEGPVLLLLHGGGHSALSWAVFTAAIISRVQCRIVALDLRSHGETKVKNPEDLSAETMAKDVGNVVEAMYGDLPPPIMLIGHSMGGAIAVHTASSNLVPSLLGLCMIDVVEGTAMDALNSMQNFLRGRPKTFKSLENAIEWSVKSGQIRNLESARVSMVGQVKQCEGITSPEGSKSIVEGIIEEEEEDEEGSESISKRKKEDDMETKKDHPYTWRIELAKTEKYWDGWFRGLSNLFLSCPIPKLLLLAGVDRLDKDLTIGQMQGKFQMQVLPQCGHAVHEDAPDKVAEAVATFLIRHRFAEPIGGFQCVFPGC
PP5 inh – inhibitors of human protein phosphatase 5 (PP5); P53041; purified PP5c, OMFP substrate fluorescence; inhibition, % at 6.7 µM; 320,000 tested, 0.18% active; AID 1987;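 active = inhibition above the campaign's mean inhibition across all tested compounds plus 3 SD, cut at about 9.5% in these data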
LYPLA1 counter – blocks human lysophospholipase 1, a PME1 counter-screen; recombinant LYPLA1, FP-Rh probe fluorescence polarization; 320,000 tested, 0.16% active; AID 2174; O75608; inhibition, % at 5.9 µM;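 active = inhibition above the mean of all tested compounds plus 3 SD, set per campaign, cut at about 14% in these data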;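 note: inhibitors block serine hydrolase probe labeling of LYPLA1 so polarization falls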
LYPLA2 counter – blocks human lysophospholipase 2, a PME1 counter-screen; recombinant LYPLA2, FP-Rh probe fluorescence polarization; AID 2177; inhibition, % at 5.9 µM; 320,000 tested, 0.38% active;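 active = inhibition above the screen-wide mean plus 3 SD, limit set per campaign, cut at about 26% in these data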
Target sequence (O95372 whole entry, looked up): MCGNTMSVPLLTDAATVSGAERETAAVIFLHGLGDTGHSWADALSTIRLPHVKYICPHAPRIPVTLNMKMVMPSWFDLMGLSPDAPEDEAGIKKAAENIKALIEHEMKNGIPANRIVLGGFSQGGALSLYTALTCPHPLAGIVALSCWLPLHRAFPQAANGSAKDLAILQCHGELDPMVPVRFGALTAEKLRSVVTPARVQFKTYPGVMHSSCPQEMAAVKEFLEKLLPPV
PP1 counter – PP1-alpha (human) inhibition in PP5 counter-screen; P62136; purified PP1alpha, OMFP fluorescence; 320,000 tested, 0.9% active; inhibition, % at 6.7 µM; AID 2235;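 active = inhibition above the mean inhibition of all tested compounds plus 3 SD, computed separately for each screening campaign, cut at about 15% in these data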
Fam108B inh – Fam108B inhibition, counter-screen for RBBP9 inhibitors. AID 1947. recombinant Fam108B, FP-Rh probe fluorescence polarization. inhibition, % at 9.51 µM. 300,000 tested, 0.33% active;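 active = inhibition above the screen mean inhibition plus 3 SD, computed separately per campaign, cut at about 18% in these data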;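 note: inhibitors lower polarization as less probe binds the enzyme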
Fam108b confirm – Fam108b (mouse) hydrolase inhibition, confirmation assay; recombinant Fam108b, FP-Rh probe fluorescence polarization; AID 1978; shares compounds with Fam108B inh; inhibition, % at 9.51 µM; 930 tested, 44% active;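 active = inhibition above a limit from the primary screen, the mean over all compounds plus 3 SD, cut at about 19% in these data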;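 note: inhibitors free the probe so polarization falls as inhibition rises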
Fam108b inh – inhibits mouse Fam108b in gel-based ABPP | shares compounds with Fam108B inh | recombinant Fam108b, fluorophosphonate probe | inhibition, % at 20 µM | 260 tested, 44% active; in the data active = inhibition above about 40%
PP5 inh confirm – PP5 (human) inhibition, confirmation. inhibition, % at 6.7 µM. Purified PP5, fluorogenic phosphatase substrate, fluorescence. 460 tested, 22% active. shares compounds with PP5 inh; in the data active = inhibition above about 9.5%
PP1 counter 3x – PP1 phosphatase inhibition, counter-screen for PP5 inhibitors; AID 2355; inhibition, % at 6.7 µM; shares compounds with PP5 inh; PP1 enzyme, fluorescent phosphatase substrate; 460 tested, 4% active; in the data active = inhibition above about 16%
LYPLA1 conf – counter-screen for PME1 inhibitors: confirmation of human LYPLA1 inhibitors; shares compounds with LYPLA1 counter; inhibition, % at 5.9 µM; 480 tested, 69% active; recombinant LYPLA1, FP-Rh probe fluorescence polarization;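 active = mean inhibition across replicates above the hit cutoff set in the primary screen, cut at about 15% in these data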;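 note: loss of FP-Rh probe labeling of LYPLA1 seen as lower polarization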
LYPLA2 conf – LYPLA2 (human) inhibition, confirmation counter-screen. shares compounds with LYPLA2 counter. recombinant LYPLA2, FP-Rh probe fluorescence polarization. inhibition, % at 5.9 µM. 1,100 tested, 72% active. AID 2232;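 active = mean inhibition across replicates above the hit cutoff set in the primary screen, cut at about 26% in these data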;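 note: blocked labeling of the enzyme by serine hydrolase FP-Rh probe lowers polarization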
Large screens that a line does not name were inactive (follow-up assays come after a bar, where shown).

CCC(=O)Nc1sc2c(c1C#N)CCCCC2	none
Cc1ccccc1C(=O)O/N=C(\N)Cc1cccs1	none
Nc1cc2nsnc2cc1Br	PME-1 inh 47, PP5 inh 11, LYPLA1 counter 76, LYPLA2 counter 87, Fam108B inh 71 | Fam108b confirm 62 | Fam108b inh 50 | PP5 inh confirm 49 | PP1 counter 3x inactive | LYPLA1 conf 73
NC(=O)C1CCN(C2=C(Cl)C(=O)c3ccccc3C2=O)CC1	LYPLA2 counter 42, Fam108B inh 51 | Fam108b confirm 59 | Fam108b inh inactive | LYPLA2 conf 36
CC(C)(C)c1ccc(/C=N/Nc2ccc(C(=O)O)cc2)cc1	none
Nc1ccc(N2CCCCC2)c2nonc12	PME-1 inh 34, PP5 inh 11, LYPLA1 counter 79, LYPLA2 counter 90, PP1 counter 17, Fam108B inh 67 | Fam108b confirm inactive | LYPLA1 conf inactive | LYPLA2 conf inactive
O=C1C(Cl)=C(N2CCC(C(=O)O)CC2)C(=O)c2ccccc21	LYPLA2 counter 40, Fam108B inh 29 | Fam108b confirm 52 | Fam108b inh 60 | LYPLA2 conf 37
Cc1nn(CC(=O)N(C)C2CCS(=O)(=O)C2)c(C)c1S(=O)(=O)N(C)C (stereo unspecified)	none (no result: Fam108B inh)
FC(F)Oc1ccc(NC(=S)NC2CCCCCCC2)cc1	none
Cc1c(C=Nc2ccc(S(=O)(=O)N(C)C)cc2)c(O)[nH]c(=O)c1C#N	none
CC1CCN(c2ccc3c(c2)S(=O)(=O)c2ccccc2C3=O)CC1	none
Cc1n[nH]c(C)c1CCCCOc1ccccc1[N+](=O)[O-]	none
Cc1cc2c(N)cccc2nn1	PME-1 inh 58, LYPLA1 counter 47, LYPLA2 counter 52, Fam108B inh 25 | Fam108b confirm inactive | LYPLA1 conf inactive | LYPLA2 conf 46
CCCCn1c(NC(=O)c2ccccc2Cl)c(C#N)c2nc3ccccc3nc21	PME-1 inh 27, PP5 inh 12, LYPLA1 counter 45, LYPLA2 counter 58, Fam108B inh 38 | Fam108b confirm 54 | Fam108b inh inactive | PP5 inh confirm 40 | PP1 counter 3x 27 | LYPLA1 conf 62 | LYPLA2 conf inactive
O=C(O)COc1ccccc1/C=N/NC(=O)CSc1nnc(SCc2cccc3ccccc23)s1	none
Cc1nc2ccccc2n2c(O)c(CC(=O)O)cc12	LYPLA2 counter 27, Fam108B inh 18 | Fam108b confirm inactive | LYPLA2 conf inactive
Nc1c(N2CCCC2)cc(Cl)c2nonc12	PME-1 inh 31, LYPLA1 counter 72, LYPLA2 counter 72, Fam108B inh 54 | Fam108b confirm 42 | Fam108b inh inactive | LYPLA1 conf inactive | LYPLA2 conf inactive
COC1=CC(=O)C(O)=C(CCCCCCC/C=C/CCCCCCCC2=C(O)C(=O)C=C(OC)C2=O)C1=O	LYPLA1 counter 56, LYPLA2 counter 51, Fam108B inh 47 | Fam108b confirm 52 | LYPLA1 conf 72 | LYPLA2 conf 36
O=c1[nH]c(N/N=C/c2ccccc2)nc2ccccc12	none
O=C1C=C(N2CCOCC2)c2ccccc2C1=O	PME-1 inh 28, LYPLA1 counter 43, LYPLA2 counter 68, Fam108B inh 58 | Fam108b confirm 66 | Fam108b inh inactive | LYPLA1 conf 50 | LYPLA2 conf 79
O=C(CN1C(=O)NC2(CCCCC2)C1=O)N1CCN(c2ncccn2)CC1	none (no result: Fam108B inh)
COc1cccc2c1C(=O)c1c(O)c3c(c(O)c1C2=O)C[C@@](O)(C(=O)CO)C[C@@H]3O[C@H]1C[C@H](N)[C@H](O)[C@H](C)O1	PME-1 inh 48, LYPLA1 counter 59, LYPLA2 counter 43, Fam108B inh 32 | Fam108b confirm 34 | Fam108b inh 65 | LYPLA1 conf 52 | LYPLA2 conf 27
CCn1c(CSc2nnc(-c3ccncc3)n2C)nc2cc(C(=O)O)ccc21	PME-1 inh 40, LYPLA1 counter 37, LYPLA2 counter 41, Fam108B inh 29 | Fam108b confirm 37 | Fam108b inh inactive | LYPLA1 conf 41 | LYPLA2 conf 36
COc1ccc(S(=O)(=O)N2CCC3(CC2)OCCN3S(=O)(=O)c2ccccc2)cc1OC	none
CC(=O)Nc1cccc(-n2nnc(SCC(=O)Nc3ccccc3)n2)c1	none
CCOC(=O)C1CCCN(c2ccc(NC(=O)c3snc4c(=O)[nH]c(C)nc34)cc2)C1 (stereo unspecified)	none
COc1cc(Br)c(C(=O)c2nccc3cc(OC)c(OC)cc23)cc1OC	PP5 inh 14, LYPLA1 counter 44, LYPLA2 counter 57, Fam108B inh 63 | Fam108b confirm 62 | Fam108b inh inactive | PP5 inh confirm 43 | PP1 counter 3x inactive | LYPLA1 conf 16 | LYPLA2 conf 85
Cc1ccc2oc(=O)n(Cc3ccccc3)c2c1	none
CN1/C(=C\C=C2/C(=O)Oc3ccccc3C2=O)C(C)(C)c2ccccc21	LYPLA1 counter 51, Fam108B inh 139 | Fam108b confirm inactive | LYPLA1 conf inactive
COc1ccc(-n2nc(C(=O)NCC(=O)N3CCN(C)CC3)c3ccccc3c2=O)cc1	none
CCN(c1ccccc1)S(=O)(=O)c1ccc(OC)c(NC(=O)Cc2ccc(F)cc2)c1	none (no result: Fam108B inh)
N#CCCN(CCC#N)C(=O)C1c2ccccc2Oc2ccccc21	PME-1 inh 84, LYPLA1 counter 76, LYPLA2 counter 76, Fam108B inh 67 | Fam108b confirm inactive | LYPLA1 conf inactive | LYPLA2 conf inactive
O=C1C(SCCO)=C(SCCO)C(=O)c2ccccc21	PME-1 inh 31, LYPLA2 counter 31, Fam108B inh 51 | Fam108b confirm 66 | Fam108b inh 90 | LYPLA2 conf 55
COc1ccc(-c2oc3c(OC)c(OC)c(OC)c(O)c3c(=O)c2OC)cc1OC	none
O=c1[nH]c(CN2CCN(C/C=C/c3ccccc3)CC2)nc2ccccc12	none
CCOC(=O)CC1COCCN1C(=O)c1cc(COc2ccc(F)cc2Cl)on1 (stereo unspecified)	none
CN(C)c1ccc(/C=C(\C#N)C(=O)NCc2ccco2)cc1	LYPLA1 counter 22, Fam108B inh 29 | Fam108b confirm inactive | LYPLA1 conf inactive

From PubChem
